Source: PubChem BioAssay AID1259421 (Broad Institute, 2018)
Several values for one entry are separate records, joined by “and”; a condition that tells them apart may be missing. Equal values may be shown once. About 610 (9.5%) of roughly 6,400 compounds were called active. Cut-off read from the data, not from the text of the source: active = activity change below about -70%; inconclusive = no clear call, values can overlap the other calls; inactive = above that. This excerpt belongs to a sample that is enriched for actives. Some compounds were tested as several samples or in several runs, with calls that do not always agree.

experiment: T. gondii ME49Luc in HeLa cells, luciferase assay, 72 h, no IFN-y (AID 1259421); conditions: stronger effect = lower value, concentration not given here

| SMILES | activity change, negative = inhibition |
| --- | --- |
| O=C(/C=C\n1cnc(-c2cc(C(F)(F)F)cc(C(F)(F)F)c2)n1)NNc1cnccn1 | -78.8% (active) |
| Clc1cccc(Nc2nnc(-c3ccccc3)c3ccccc23)c1 | -1.93% (inactive) and 0.598% (inactive) |
| COc1c(O)cccc1O | 9.75% (inactive) |
| CC(=O)N1CCN(C)CC1 | 1.18% (inactive) and 9.84% (inactive) |
| CCCCCC(=O)O[C@]1(C(C)=O)CCC2C3CCC4=CC(=O)CC[C@]4(C)C3CC[C@@]21C (stereo partly drawn) | -76.9% (active) |
| N#C/C(=C(\N)Sc1ccc(N)cc1)c1ccccc1C(F)(F)F | 9.63% (inactive) |
| NC(=O)c1[nH]cnc1O | 5.36% (inactive) |
| OCC1OC(O)C(F)C(O)C1O (stereo not drawn) | 8.12% (inactive) |
| CCCS(=O)(=O)Nc1ccc(F)c(C(=O)c2c[nH]c3ncc(Cl)cc23)c1F | -26.4% (inactive) |
| COc1ccc2c(Oc3ccc(NC(=O)c4c(C)n(CC(C)(C)O)n(-c5ccccc5)c4=O)nc3)ccnc2c1 | -67.1% (inactive) and -82.5% (active) |
| Cc1ccc2c(=O)c3cccc(CC(=O)O)c3oc2c1C | 9.87% (inactive) |
| O=S(=O)(O)c1ccc(-c2c3nc(c(-c4ccc(S(=O)(=O)O)cc4)c4ccc([nH]4)c(-c4ccc(S(=O)(=O)O)cc4)c4nc(c(-c5ccc(S(=O)(=O)O)cc5)c5ccc2[nH]5)C=C4)C=C3)cc1 | -0.332% (inactive) |
| O=[N+]([O-])c1nccn1CC(O)CN1CCCCC1 (stereo not drawn) | -0.914% (inactive) |
| O=C(Nc1ccc(Cl)cc1)Nc1ccc(Cl)c(C(F)(F)F)c1 | -76.9% (active) |
| C=CC(C)(O)CC[C@@H]1[C@@]2(C)CCCC(C)(C)C2CC[C@@]1(C)O (stereo partly drawn) | 13.1% (inactive) |
| C=C[C@@]1(C)CC(=O)[C@]2(O)[C@@]3(C)[C@@H](O)CCC(C)(C)[C@@H]3[C@H](OC(=O)CCN(C)C)[C@H](OC(C)=O)[C@@]2(C)O1 | 0.0952% (inactive) |
| O=C(O)c1cc(=O)c2ccc(Cl)cc2[nH]1 | 9.46% (inactive) and -2.93% (inactive) |
| COC(=O)NC(C(=O)N[C@@H](Cc1ccccc1)C(O)CN(Cc1ccc(-c2ccccn2)cc1)NC(=O)C(NC(=O)OC)C(C)(C)C)C(C)(C)C (stereo partly drawn) | -10.1% (inactive) |
| COC(=O)C[C@H]1C(C)(C)C2(O)OC34CC2C(=O)[C@]1(C)C3CC[C@]1(C)C4=CC(=O)O[C@H]1c1ccoc1 (stereo partly drawn) | -5.47% (inactive) |
| CCC(c1ccc(O)cc1)C(CC)c1ccc(O)cc1 (stereo not drawn) | 14.8% (inactive) |
| CC(=O)NC1C(O)OC(COS(=O)(=O)O)C(OC2OC(C(=O)O)C(OC3OC(CO)C(OC4OC(C(=O)O)C(O)C(O)C4OS(=O)(=O)O)C(OS(=O)(=O)O)C3NS(=O)(=O)O)C(O)C2OS(=O)(=O)O)C1O (stereo not drawn) | 9.64% (inactive) |
| COc1ccc(C(=O)c2ccc(C)cc2)c(O)c1 | 154% (inactive) and 98.7% (inactive) |
| COc1cc(/C=C/C(=O)O[C@H]2CC[C@]34CC35CC[C@]3(C)[C@@H](C(C)CCC=C(C)C)CC[C@@]3(C)C5CCC4C2(C)C)ccc1O (stereo partly drawn) | 9.65% (inactive) |
| COc1ccc2cc1Oc1cc3c(cc1OC)CC[N+](C)(C)[C@H]3Cc1ccc(cc1)Oc1c(OC)c(OC)cc3c1[C@@H](C2)[N+](C)(C)CC3 | 18.6% (inactive) |
| Cc1c(-c2ccc(O)cc2)n(Cc2ccc(OCCN3CCCCCC3)cc2)c2ccc(O)cc12 | -80.5% (active) |
| CN1CCc2nc(C(=O)N[C@H]3C[C@H](C(=O)N(C)C)CC[C@@H]3NC(=O)C(=O)Nc3ccc(Cl)cn3)sc2C1 | 9.11% (inactive) |
| CCc1cn([C@H]2C[C@H](O)[C@@H](CO)O2)c(=O)[nH]c1=O | 13.9% (inactive) |

| SMILES | activity change, negative = inhibition |
| --- | --- |
| CC(C)C[C@H](NC(=O)[C@@H](Cc1c[nH]c2ccccc12)NC(=O)[C@H](Cc1ccc(O)cc1)NC(=O)[C@H](CO)NC(=O)[C@H](Cc1c[nH]c2ccccc12)NC(=O)[C@H](Cc1cnc[nH]1)NC(=O)[C@@H]1CCC(=O)N1)C(=O)N[C@@H](CCCN=C(N)N)C(=O)N1CCC[C@H]1C(=O)NCC(N)=O | -22.2% (inactive) |
| CCCCCCCCCCCCCCCC(=O)OC1C(SC)OC(C(NC(=O)C2CC(CCC)CN2C)C(C)Cl)C(O)C1O (stereo not drawn) | -9.26% (inactive) |
| CN(C)c1nc(N)c(C(=O)Nc2cccnc2)nc1Cl | 157% (inactive) and 219% (inactive) |
| COc1ccc(CCN(C)CCCC(C#N)(c2cc(OC)c(OC)c(OC)c2)C(C)C)cc1OC (stereo not drawn) | 41.7% (inactive) |
| CC[C@@H](Nc1c(Nc2cccc(C(=O)N(C)C)c2O)c(=O)c1=O)c1ccc(C)o1 | -16.5% (inactive) |
| C#C[C@]1(O)CC[C@H]2[C@@H]3CCc4cc(O)ccc4[C@H]3CC[C@@]21C | -81.1% (active) |
| CCCCCCCCCCCC1C(=O)C(=O)CC(=O)C1=O | -89.4% (active) and -2.92% (inactive) |
| CN(C)/N=N/c1nc[nH]c1C(N)=O | -84.8% (active) and -88.3% (active) and -94.9% (active) |
| O=c1cc(N2CCOCC2)oc2c(-c3ccccc3)cccc12 | 13.4% (inactive) |
| CC/C=C\C/C=C\C/C=C\C/C=C\C/C=C\CCCC(=O)O | 2.92% (inactive) |
| CC1(C)CC(=O)c2c(C(F)(F)F)nn(-c3ccc(C(N)=O)c(NC4CCC(OC(=O)CN)CC4)c3)c2C1 (stereo not drawn) | -75.4% (active) |
| CCCCCCCC/C=C/C(=O)O | 1.14% (inactive) |
| COC(=O)C[C@H]1C(C)(C)[C@@H](O)[C@@H]2CC3=C4CC(O)O[C@@H](c5ccoc5)[C@]4(C)CCC3[C@@]1(C)C2=O (stereo partly drawn) | -4.18% (inactive) |
| Clc1ccc(C(Cn2ccnc2)OCc2c(Cl)cccc2Cl)c(Cl)c1 (stereo not drawn) | -52.5% (inactive) |
| CCCSc1ccc2nc(NC(=O)OC)[nH]c2c1 | -54.3% (inactive) and -5.56% (inactive) |
| COC(=O)C1=C(C)NC(C)=C(C(=O)OCCCN2CCC(c3ccccc3)(c3ccccc3)CC2)[C@@H]1c1cccc([N+](=O)[O-])c1 | -76.4% (active) and -90.4% (active) |
| Cc1occc(=O)c1O | -2.72% (inactive) |
| CC1=C(/C=C/C(C)=C/C=C/C(C)=C/C=O)C(C)(C)CCC1 | 16.4% (inactive) |
| O=C(OCC(O)CO)c1ccccc1Nc1ccnc2cc(Cl)ccc12 (stereo not drawn) | 5.66% (inactive) |
| CC[C@H](CC#N)OC(=O)N[C@@H](C)c1cccc(NC(=O)Nc2ccc(-c3cnco3)c(OC)c2)c1 | -82% (active) |
| CN1C/C=C/CCOc2cccc(c2)-c2ccnc(n2)Nc2cccc(c2)C1 | -90% (active) |
| c1cc(OCCN2CCCCC2)cc(-c2n[nH]c3ccc(-c4ncn[nH]4)cc23)c1 | -32.3% (inactive) |
| CN=C(NC)NCc1ccc(OC)cc1 | 0.956% (inactive) |
| NC(=O)CCCCn1ccc(NC(N)=NCC(F)(F)F)n1 | 4.57% (inactive) and 3.01% (inactive) |
| COc1cc(OC)cc(OC)c1 | 10% (inactive) |
| COc1cccc(O)c1O | -4.12% (inactive) |
